This note sets out measurements from PubChem BioAssay (Tox21).

“And” between values parts separate entries of the source, which are not always exact repeats. Identical values can stand only once. Inconclusive results are not listed. A structure can be active in one record and inactive in another. The source made the active and inactive calls. Unless noted, the call rests on the fitted dose curve; in most records, active means well fitted curve in the direction sought with a large enough effect in the repeat runs; inconclusive means weak or mixed curves; inactive means no such curve, though single readings can be large; an effect the other way counts as inactive or inconclusive. Starred links: 1 amine or outer side, 2 acyl side, 3 side chain; linkers in the order of their positions; H or OH if unused. Positions of bridges follow the written chain, without caps; N, C: chain ends. Non-standard residues stand in square brackets, D forms with d. Residues, ends and D or L forms follow the SMILES beside them. Chains are numbered I, II in the order given. Actinocin(9to1) = Cc1c2oc3c(C)ccc(C(=O)[*:1])c3nc-2c(C(=O)[*:2])c(N)c1=O; NMeV = CN[C@H](C(=O)O)C(C)C; Sar = CNCC(=O)O

Experiment [1] in a line: qHTS assay to identify small molecule antagonists of the vitamin D receptor (VDR) signaling pathway - cell viability counter screen (AID 743225). Further: nearly all actives have a fitted effect of over 50% in size. Further: potency means the concentration at half of the fitted maximal effect. An outline of the steps: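 HEK293T VDR-bla; cpd + 1a,25-(OH)2D3 3 nM final, 16 h 37C/5% CO2; B/G FRET substrate 2 h RT; then CellTiter-Glo 30 min RT, luminescence.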
Experiment [2] is described as follows: qHTS assay to identify small molecule agonists of the endoplasmic reticulum stress response signaling pathway (AID 1159516; active means well fitted activation curve with a large enough effect in the signal ratio in the repeat runs, not every such curve was filed as active; the % refers to the signal ratio). An outline of the steps:
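ER stress element reporter (bla) in HeLa. 1,500 cells/well, overnight attachment; 5 hr compound; 2 hr RT substrate; dual-emission fluorescence.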

A short description of experiment [3]: qHTS assay to identify small molecule agonists of the endoplasmic reticulum stress response signaling pathway - cell viability counter screen (AID 1159517; calls by dose curve; further: nearly all actives have a fitted effect of over 50% in size; further: potency means the concentration at half of the fitted maximal effect). The method, boiled down: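 Luminescence readout: CellTiter-Glo, 30 min RT, same wells as the ESRE-bla reporter read. HeLa ESRE-bla, 1,500 cells/well, o/n 37 C; cpd 5 hr 37 C/5% CO2.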
The nature of experiment [4]: qHTS assay to identify small molecule agonists of the AP-1 signaling pathway - cell viability counter screen (AID 1159525; calls by dose curve; further: nearly all actives have a fitted effect of over 55% in size; further: potency means the concentration at half of the fitted maximal effect). An outline of the steps:
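ME-180 AP-1-bla, 2500 cells/well, Opti-MEM + 0.5% dialyzed FBS; overnight 37 °C; cpd 15-pt titration, 5 h 37 °C; CellTiter-Glo 30 min RT; luminescence read; normalised to TOAB and DMSO controls.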
On the technique in general: qHTS replaces the single test concentration by a dilution series.

The nature of experiment [5]: qHTS assay to identify small molecule agonists of the AP-1 signaling pathway (AID 1159526; calls by dose curve).
Experiment [6] deals with Retinoic acid receptor RXR-alpha (Homo sapiens) (UniProt P19793). The experiment can be described thus: qHTS assay to identify small molecule agonists of the RXR signaling pathway (AID 1159527; calls by dose curve; further: nearly all actives have a fitted effect of over 35% in size; further: potency means the concentration at half of the fitted maximal effect). An outline of the steps: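 Cells plated at 2,000/well, rested 5 hr at 37 C, pin-dosed with DMSO compound solutions, incubated 16 hr, then loaded with B/G FRET substrate for 2 hr at RT before dual-emission fluorescence reading.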

The nature of experiment [7]: qHTS assay to identify small molecule agonists of the RXR signaling pathway - cell viability counter screen (AID 1159529). Further: nearly all actives have a fitted effect of over 50% in size. Further: potency means the concentration at half of the fitted maximal effect. The method, boiled down: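 Steps: seed RXR-alpha-UAS-bla HEK 293T cells in assay medium containing 2% charcoal-stripped FBS; incubate 5 hr; add compounds in DMSO; incubate 16 hr at 37 C; after the bla read, add CellTiter-Glo and read luminescence at 30 min.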

The nature of experiment [8]: qHTS assay to identify small molecule antagonists of the retinoid acid receptor (RAR) signaling pathway - cell viability counter screen (AID 1159551). Further: nearly all actives have a fitted effect of over 35% in size. The method, boiled down:
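Following overnight attachment, C3RL4 reporter cells received DMSO-dissolved compounds and then retinol (1 uM final). Six hours later at 37 C, ATP content was measured by CellTiter-Glo luminescence.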

Experiment [9] can be described thus: qHTS assay to identify small molecule antagonists of the estrogen related receptor (ERR) signaling pathway from Tox21 library - cell viability counter screen (AID 1224834). Further: nearly all actives have a fitted effect of over 30% in size. Further: potency means the concentration at half of the fitted maximal effect. The method, boiled down:
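Viability readout (CellTiter-Fluor fluorescence, 30 min at 37 C) multiplexed with the ERR assay; cells treated 17.5 h at 37 C with compounds delivered in DMSO.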

Experiment [10] is described as follows: qHTS assay to identify small molecule agonists of the vitamin D receptor (VDR) signaling pathway - cell viability counter screen (AID 743224). Further: nearly all actives have a fitted effect of over 50% in size. Further: potency means the concentration at half of the fitted maximal effect. The method, boiled down: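 VDR-bla cell line, quantitative HTS format; 16 h compound incubation (37C, 5% CO2); ATP-based CellTiter-Glo luminescence measured in the reporter assay wells.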
Experiment [11] concerns the target Nuclear receptor ROR-gamma (Homo sapiens) (UniProt P51449). Description: qHTS assay to identify small molecule antagonists of the retinoid-related orphan receptor gamma (ROR-gamma) signaling pathway (AID 1159521; further: nearly all actives have a fitted effect of over 50% in size; further: potency means the concentration at half of the fitted maximal effect). The method, boiled down: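 Cells were plated, rested 4 h at 37 C, exposed to compounds for 2 h, then given 1 uM final doxycycline hyclate to induce RORγ expression. After 16 h, ONE-Glo luminescence from the ROR response element reporter was measured.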

The nature of experiment [12]: qHTS assay to identify small molecule antagonists of the retinoic acid receptor (RAR) signaling pathway (AID 1159552; further: nearly all actives have a fitted effect of over 50% in size; further: potency means the concentration at half of the fitted maximal effect). An outline of the steps:
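Retinol at 1 uM final stimulated RARE-luciferase expression in C3RL4 cells exposed to test compounds for 6 hr at 37 C. Reduced luminescence, read 30 min after detection reagent, indicated pathway antagonism.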

A short description of experiment [13]: qHTS assay to identify small molecule agonists of the retinoic acid receptor (RAR) signaling pathway (AID 1159553). Further: potency means the concentration at half of the fitted maximal effect. The method, boiled down:
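Cell line C3RL4, RARE luciferase reporter. Treatment: compounds in DMSO, 6 hr, 37 C, 5% CO2, after overnight plating. Detection: luminescence, 30 min RT after reagent.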

Experiment [14] deals with Luciferin 4-monooxygenase (Photinus pyralis) (UniProt P08659). Description: qHTS assay to identify small molecule inhibitors of firefly luciferase (AID 1224835). Further: nearly all actives have a fitted effect of over 25% in size. Further: potency means the concentration at half of the fitted maximal effect. The method, boiled down: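 Quantitative HTS format; KM concentrations of both substrates. Purified P. pyralis FLuc activity quantified from luminescence images.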
Experiment [15] can be described thus: qHTS assay to identify small molecule antagonists of the retinoid-related orphan receptor gamma (ROR-gamma) signaling pathway - cell viability counter screen (AID 1159520). Further: nearly all actives have a fitted effect of over 50% in size. Further: potency means the concentration at half of the fitted maximal effect. An outline of the steps: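 Tet-on ROR gamma CHO cells (1,000/well) were plated 4 hr, given compounds in DMSO for 2 hr at 37 C, then induced with 1 uM final doxycycline for 16 hr. Viability was read as ATP by CellTiter-Glo luminescence after 30 min.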

Sequence of Luciferin 4-monooxygenase (Photinus pyralis) (P08659 whole entry, looked up): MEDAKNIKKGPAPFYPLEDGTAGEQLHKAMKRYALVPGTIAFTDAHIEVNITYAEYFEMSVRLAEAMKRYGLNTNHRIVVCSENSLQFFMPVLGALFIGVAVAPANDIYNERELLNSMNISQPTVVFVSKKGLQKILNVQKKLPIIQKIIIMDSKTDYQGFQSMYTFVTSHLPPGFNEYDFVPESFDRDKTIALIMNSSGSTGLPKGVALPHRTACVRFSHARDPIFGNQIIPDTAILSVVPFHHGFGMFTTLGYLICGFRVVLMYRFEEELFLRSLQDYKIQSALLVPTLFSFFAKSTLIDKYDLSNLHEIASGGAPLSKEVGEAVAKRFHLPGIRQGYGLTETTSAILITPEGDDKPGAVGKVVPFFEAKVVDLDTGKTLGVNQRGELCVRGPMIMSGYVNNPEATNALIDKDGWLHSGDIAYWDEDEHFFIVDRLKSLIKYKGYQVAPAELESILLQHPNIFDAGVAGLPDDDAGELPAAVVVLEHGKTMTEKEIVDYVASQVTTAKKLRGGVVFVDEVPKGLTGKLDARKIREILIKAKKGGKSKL
Sequence of Retinoic acid receptor RXR-alpha (Homo sapiens) (P19793 whole entry, looked up): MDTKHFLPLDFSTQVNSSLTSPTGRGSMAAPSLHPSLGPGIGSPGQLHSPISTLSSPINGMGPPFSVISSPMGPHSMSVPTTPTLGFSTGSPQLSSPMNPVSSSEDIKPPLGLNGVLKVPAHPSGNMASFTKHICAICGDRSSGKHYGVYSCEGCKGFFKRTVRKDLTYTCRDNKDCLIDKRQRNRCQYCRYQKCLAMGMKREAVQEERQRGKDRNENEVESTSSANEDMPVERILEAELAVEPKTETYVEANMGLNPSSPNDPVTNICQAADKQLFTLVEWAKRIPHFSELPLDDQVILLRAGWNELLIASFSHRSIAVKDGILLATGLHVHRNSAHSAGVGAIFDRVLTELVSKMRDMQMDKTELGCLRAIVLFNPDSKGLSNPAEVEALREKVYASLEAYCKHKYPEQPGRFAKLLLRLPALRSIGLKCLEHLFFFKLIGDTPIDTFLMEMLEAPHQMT

Regarding `O`, the Potency result in experiment [1], in experiment [3], in [4], in experiment [5], in [6] and in [7] was “inactive” each time. Besides, the Potency entry in experiment [8] and in experiment [9] was “inactive” each time. Moreover, in [2], the compound was classed as inactive.
With `C=CS(=O)(=O)O`, the Potency result in [10], in experiment [1], in [3], in [11], in [4] and in experiment [5] was “inactive” throughout. The Potency result in [6], in experiment [7], in experiment [8], in experiment [12], in experiment [13] and in experiment [9] was “inactive” in each case. In addition, the Potency entry in experiment [14] is “inactive”. Moreover, the call in experiment [2] was inactive.
Turning to `Cc1c2oc3c(C)ccc(C(=O)N[C@@H]4C(=O)N[C@H](C(C)C)C(=O)N5CCC[C@H]5C(=O)N(C)CC(=O)N(C)[C@@H](C(C)C)C(=O)O[C@@H]4C)c3nc-2c(C(=O)N[C@@H]2C(=O)N[C@H](C(C)C)C(=O)N3CCC[C@H]3C(=O)N(C)CC(=O)N(C)[C@@H](C(C)C)C(=O)O[C@@H]2C)c(N)c1=O` (I: T[dV]P[Sar][NMeV] / II: T[dV]P[Sar][NMeV]; ester I:1-I:C, II:1-II:C; linker I:N-II:N via Actinocin(9to1)), the Potency in experiment [10] was 26.8 µM (active) and inactive; in experiment [3], 26.8 nM (active) and 107 nM (active); in experiment [15], 59.4 nM (active) and 59.6 nM (active); in experiment [11] it was 29.8 nM (active) and 188 nM (active); in [12], 16.8 nM (active) and 10.6 nM (active); in experiment [9], 7.48 µM (active) and 188 nM (active). Further, the Potency result in experiment [1], in [4], in [7] and in experiment [14] was “inactive” in each case.
With `Oc1c(Cl)cc(Cl)c(Cl)c1Cc1c(O)c(Cl)cc(Cl)c1Cl`, the Potency is 54.8 µM (active) and 27.5 µM (active) and 9.52 µM (active) in [1]; 17.3 µM (active) and 49 µM (active) in experiment [3]; 1.53 µM (active) and 1.93 µM (active) and 1.68 µM (active) in experiment [15]; 966 nM (active) and 1.37 µM (active) and 841 nM (active) in [11]; 27.5 µM (active) in [4]; 34.6 µM (active) and 49 µM (active) and 19 µM (active) in [7]. Further, the Potency in experiment [12] was 24.3 µM (active) and 15 µM (active); in [9], 13.6 µM (active) and 13.7 µM (active) and 8.41 µM (active). Also, the Potency result in experiment [13] and in experiment [14] was “inactive” throughout.
Regarding `CC(=O)Nc1ccc(C(=O)CCl)cc1`, the Potency entry was “inactive and 54.9 µM (active)” in experiment [10]; “inactive and 27.5 µM (active)” in experiment [3]; “inactive and 13.7 µM (active)” in experiment [15]; “inactive and 13.7 µM (active)” in [11]; 11 µM (active) in experiment [6]; “inactive and 48.6 µM (active)” in [12]. Besides, the Potency result in experiment [1], in experiment [4], in [5], in experiment [7], in experiment [13] and in [9] was “inactive” throughout.
For `O=C(O[C@@H]1Cc2c(O)cc(O)cc2O[C@@H]1c1cc(O)c(O)c(O)c1)c1cc(O)c(O)c(O)c1`, the Potency entry in experiment [10], in experiment [1], in [3], in [15], in [4] and in experiment [6] was “inactive” each time. Besides, the Potency result in experiment [7], in experiment [8], in experiment [12] and in experiment [13] was “inactive” in each case. The Potency in experiment [9] was 48.7 µM (active) and 52.5 µM (active).
As to `COC(=O)/C=C/c1ccccc1`, the Potency entry in experiment [10], in experiment [1], in experiment [3], in [15], in experiment [4] and in experiment [5] was “inactive” throughout. Further, the Potency result in experiment [6], in [7], in experiment [12], in experiment [13] and in [9] was “inactive” in each case.
For `C/C=C/c1ccc(OCC)c(O)c1`, the Potency entry in [10], in experiment [1], in experiment [3], in experiment [4], in experiment [5] and in experiment [6] was “inactive” throughout. The Potency entry in [7], in experiment [8], in experiment [12] and in experiment [9] was “inactive” in each case. In addition, the compound was classed as inactive in [2]. Further, the Potency in experiment [13] was 54.5 µM (active); in [14], 31.7 µM (active) and 35.6 µM (active).
With `OCCN1CCNCC1`, the Potency entry in experiment [1], in experiment [3], in [4], in [5], in [6] and in [7] was “inactive” throughout. The Potency entry in experiment [8], in experiment [9] and in [14] was “inactive” in each case. In addition, in [2], the outcome was inactive. Further, the Potency in experiment [15] was 60.5 µM (active) and inactive.
`C=CC(=O)OCCCCCCCC`: the Potency entry in [10], in experiment [1], in [3], in experiment [15], in experiment [11] and in [4] was “inactive” in each case. The Potency result in experiment [5], in experiment [6], in experiment [7], in [12], in [13] and in experiment [9] was “inactive” each time. In addition, the Potency entry in experiment [14] was “inactive”. Moreover, in experiment [2], the compound was called inactive.
Consider `COc1ccc(Cc2cnc(N)nc2N)cc1OC`, for which the Potency result in experiment [10], in [1], in experiment [3], in [15], in experiment [11] and in [4] was “inactive” in each case. Further, the Potency result in [5], in experiment [6], in experiment [7], in [8], in experiment [12] and in experiment [13] was “inactive” in each case. Also, in experiment [9], the Potency entry is “inactive”.
In the case of `CC(C)(C)c1cc(C(C)(C)C)c(O)c(C(C)(C)C)c1`, the Potency in experiment [10] is 38.9 µM (active); in experiment [4], “inactive and 49 µM (active)”. The Potency result in experiment [1], in experiment [3], in experiment [15], in [11], in [5] and in experiment [7] was “inactive” each time. For the same compound, the Potency result in experiment [8], in [9] and in experiment [14] was “inactive” in each case.
Turning to `CCCOC(=O)c1cc(O)c(O)c(O)c1`, the Potency entry in [10], in [1], in experiment [3], in experiment [4], in experiment [5] and in experiment [7] was “inactive” in each case. Moreover, the Potency result in [8] and in experiment [12] was “inactive” in each case. Also, the compound was classed as inactive in experiment [2]. Further, the Potency was 27.2 µM (active) in experiment [11]; 54.2 µM (active) and 61.1 µM (active) in experiment [9].
In the case of `O=C(Oc1ccccc1)c1ccccc1O`, the Potency result in experiment [10], in [1], in experiment [3], in experiment [11], in experiment [4] and in experiment [5] was “inactive” throughout. For the same compound, the Potency result in experiment [6], in experiment [7], in [12], in experiment [13] and in [9] was “inactive” in each case.
For `CC(C)CCOC(=O)c1ccc(N(C)C)cc1`, the Potency entry in [10], in experiment [1], in experiment [3], in experiment [11], in experiment [4] and in experiment [5] was “inactive” each time. Further, the Potency entry in [6], in [7], in [12] and in experiment [9] was “inactive” in each case. In addition, the result in experiment [2] was inactive. Also, the Potency in experiment [13] was 2.11 µM (active).
